In PubChem BioAssay AID1159580 (chemical genetic matrix, 2015):
The whole screen tested about 5,500 compounds, of which about 2,000 (36%) were called active. Not shown: some 18% with an inconclusive outcome. Rule as the data show it: active = normalized growth mostly below about 0.91 (no sharp cut-off); inconclusive = no clear call, values can overlap the other calls; inactive = mostly above about 0.92. The list shows a part of the results.

Test: chemical genetic growth profiling, strain panel (AID 1159580);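 also: tested at 20 µM; growth read once vehicle control cultures reached saturation at 30 °C; 1 = growth at the plate median or of vehicle wells; lower values mean less growth of the strain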
Settings: S. cerevisiae deletion strains, growth OD

Measured: normalized growth

CCN(CCCl)Cc1ccccc1Br
inactive: locus YAL040C, strain CLN3, hits give low values 1.06 | locus YCL061C, strain MRC1 (second series), hits give low values 0.994 | locus YDR363W, strain ESC2, hits give low values 0.91 | locus YER002W, strain NOP16, hits give low values 1.04 | locus YJR075W, strain HOC1, hits give low values 0.994 | locus YNL153C, strain GIM3, hits give low values 1.02 | locus YNL175C, strain NOP13, hits give low values 1 | locus YNL197C, strain WHI3, hits give low values 1.02 | locus YNL224C, strain SQS1, hits give low values 0.995 | locus YNL322C, strain KRE1, hits give low values 0.974 | locus YOR083W, strain WHI5 (second series), hits give low values 0.968 | locus YPL241C, strain CIN2, hits give low values 0.999
